Screens (PubChem BioAssay)
Only some compounds are listed: those with a hit (about 27% of all), similar ones and a draw of the others.
CYP2C19 inhib: inhibitors of human CYP2C19. P33261. CYP2C19 Supersomes, luciferin-H EGE luminescence, 30 min. inhibition, % at 5 µM. actives 21% (n = 96,000);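 active means CYP2C19 inhibition above a set limit at 5 µM in the primary screen, cut at about 50% in these data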
CYP2C19 act: cytochrome P450 2C19 (human) activation. activation factor at 5 µM. AID 1025. recombinant CYP2C19, luciferin-H EGE luminescence; active compounds read high; 0 = fully inhibited enzyme, 1 = untreated enzyme. 96,000 tested, under 10 active;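 active means activation factor of at least 2 at 5 µM in the primary screen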
CYP2C9 inh: inhibitors of human CYP2C9. P11712. CYP2C9 Supersomes, luciferin-H conversion, luminescence. inhibition, % at 5 µM. actives 20% (n = 96,000). AID 777;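 active means blocking of liver enzyme CYP2C9 beyond about 50% at 5 µM, limit read from the data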
Target sequence (P11712 whole entry, looked up): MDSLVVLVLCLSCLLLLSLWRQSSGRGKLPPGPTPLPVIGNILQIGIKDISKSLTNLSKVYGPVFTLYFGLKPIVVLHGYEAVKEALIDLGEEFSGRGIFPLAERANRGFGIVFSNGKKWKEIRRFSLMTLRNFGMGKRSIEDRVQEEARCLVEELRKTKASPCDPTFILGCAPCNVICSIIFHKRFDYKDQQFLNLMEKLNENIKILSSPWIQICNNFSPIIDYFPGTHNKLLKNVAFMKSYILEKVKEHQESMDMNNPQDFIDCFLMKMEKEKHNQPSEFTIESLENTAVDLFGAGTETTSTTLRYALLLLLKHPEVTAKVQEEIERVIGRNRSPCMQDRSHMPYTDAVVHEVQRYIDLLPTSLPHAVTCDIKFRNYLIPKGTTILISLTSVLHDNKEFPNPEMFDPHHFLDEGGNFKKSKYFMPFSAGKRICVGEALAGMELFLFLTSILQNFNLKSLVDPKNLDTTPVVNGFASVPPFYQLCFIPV
CYP2C9 act: increases human cytochrome P450 2C9 activity; actives 1.4% (n = 96,000); P11712; activation factor at 5 µM; recombinant CYP2C9, luciferin-H conversion, luminescence; active compounds read high; factor 1 = untreated enzyme, 0 = blocked;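 active means activation factor of 2 or more for CYP2C9 at a 5 µM dose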
EphB4 ephrin blk: antagonists of human EphB4-ephrin-B2 interaction. actives 0.15% (n = 97,000). AID 720. inhibition, % at 7 µM. P54760. EphB4 LBD / TNYL-RAW-Alexa532 peptide, fluorescence polarization;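 active means inhibition above the screen-wide mean inhibition plus 3 SD, cut at about 15% in these data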
Of the large screens only hits and unclear results are named; the others gave an inactive call.

O=C(NCc1cccs1)c1ccccc1	none
CCOC(=O)C1CCCN(C(=O)Cc2c(F)cccc2Cl)C1 (stereo not given)	CYP2C19 inhib 67.1
CCOc1ccc(-n2c(N)c(-c3nc4ccccc4[nH]3)sc2=S)cc1	none
C=CCn1c(Cc2c[nH]c3ccccc23)n[nH]c1=S	CYP2C19 inhib 62
CC(NC(=O)COc1ccc(/C=N/NC(=O)C(=O)Nc2ccccc2Br)cc1)c1ccccc1 (stereo not given)	CYP2C9 inh 68.7
CCn1c(NC(=O)c2ccc(F)cc2)c2ccccc2nc1=O	CYP2C19 inhib 72.2
O=C1NC2(Nc3ccccc31)C(=O)Nc1ccccc12 (stereo not given)	none
Cn1c(SCc2ccccc2F)nnc1-c1cnccn1	CYP2C19 inhib 62.1
Cn1cccc1Cc1nnc(SCC(=O)Nc2ccc(F)cc2F)n1-c1ccc(F)cc1	CYP2C19 inhib 52, CYP2C9 inh 58
OC(CN(c1ccccc1)c1ccccc1)Cn1cnc2ccccc21 (stereo not given)	CYP2C19 inhib 96, CYP2C9 inh 98
CC(=O)OCC1OC(n2ccc3ccccc32)C(OC(C)=O)C(OC(C)=O)C1OC(C)=O (stereo not given)	none
CCCc1cc(=O)n2[nH]c(-c3cc(OC)c(OC)c(OC)c3)nc2n1	none
CC1=CC(C)(C)N(C(=O)c2ccccc2)c2ccccc21	none
COc1ccc(-c2nc(CCNS(=O)(=O)c3ccc4c(c3)OCCO4)cs2)cc1	CYP2C19 inhib 98, CYP2C9 inh 80
Cc1ccc(C2=N/C(=C\N3CCCCC3)C(=O)O2)cc1	CYP2C19 inhib 83.7, CYP2C9 inh 66.2
COc1ccc2c(c1OC)C(=O)OC2CC(=O)c1ccc(N(C)C)cc1 (stereo not given)	none (no result: EphB4 ephrin blk)
CCOC(=O)C1=C(C)NC(=S)N(C(C)=O)C1c1ccccc1 (stereo not given)	none (no result: CYP2C19 inhib, CYP2C19 act, CYP2C9 inh, CYP2C9 act)
Cc1cccc(C(=O)Nc2sc3c(c2C#N)CCCCC3)c1	none (no result: CYP2C19 inhib, CYP2C19 act, CYP2C9 inh, CYP2C9 act)
Cc1nc2ccccc2c(=O)n1C1CCCCCC1	CYP2C19 inhib 58.3
O=C(Nc1ccc(Cc2ccncc2)cc1)c1ccco1	CYP2C19 inhib 96, CYP2C9 inh 98
COC(=O)c1ccc2c(=O)n(CCCCCC(=O)NCc3ccccc3)c(=O)[nH]c2c1	CYP2C9 inh 51.2
CCCc1ccc(OCCNC(=O)CC)cc1	CYP2C19 inhib 55.6
Cn1nc(-c2ccccc2)c(C#N)c1Sc1cccc(Cl)c1	none
CSc1nc(-c2ccccc2)nc(SC)c1C(C)=O	none
Cc1ccc(NC(=O)COc2ccccc2CNC(C)(C)CC(C)(C)C)cc1	none
Cc1ccc(C)c(C(=O)Cn2ncc(Cl)c(Cl)c2=O)c1	CYP2C9 act 2.1
O=S(=O)(NCCc1csc(-c2cccnc2)n1)c1ccc2c(c1)OCCO2	CYP2C19 inhib 51
COc1ccc(OC)c(N2C(=O)CC(C(C)c3ccccc3)C2=O)c1 (stereo not given)	CYP2C19 inhib 66.2
CCC(C)C(=O)Nc1nc2c(s1)C(=O)CC(C)(C)C2 (stereo not given)	none
COCC(=O)Nc1ccc(S(=O)(=O)NCCc2ccccc2)cc1	CYP2C19 inhib 95, CYP2C9 inh 69
CC(OC(=O)c1cc2sccc2n1C)C(=O)NCc1ccc(F)cc1 (stereo not given)	CYP2C19 inhib 78, CYP2C9 inh 74
O=C(O)c1cnn2c(C(F)F)cc(C3CC3)nc12	none
CC(=O)NS(=O)(=O)c1ccc(NC(=O)c2ccccc2F)cc1	none
C=CCn1c(SCC(=O)c2cccs2)nc2sc(C)cc2c1=O	none
O=C(CCN1CCCCC1)NCC1OCCc2ccccc21 (stereo not given)	CYP2C19 inhib 86.4
CCC(C)(C)NC(=O)CN(C(=O)CCC(=O)Nc1cc(C)ccn1)c1ccc2c(c1)OCO2	CYP2C19 inhib 58, CYP2C9 inh 50
CS(=O)(=O)N(CC(=O)Nc1ccc2c(c1)OCCO2)Cc1ccccc1	none
O=C(NC(C(=O)N/N=C/c1cccc2ccccc12)c1n[nH]c(=O)c2ccccc12)c1ccccc1 (stereo not given)	CYP2C9 inh 56
O=S(=O)(c1ccc2c(c1)OCCCO2)N1CCNCC1	none
CC(C)C[C@H](NC(=O)OC(C)(C)C)C(=O)N/N=C/c1ccc2nccnc2c1	none
CC1CCN(c2nc3ccc(C(=O)N4CCN(Cc5ccc6c(c5)OCO6)CC4)cc3s2)CC1	CYP2C19 inhib 94.1, CYP2C9 inh 90.0
COC(=O)c1c(O)c2ccccc2[nH]c1=O	none
